Test results reported in paper PMC5540273 (PLoS ONE, 2017).

What was measured:
p38-delta = settings: concentration: 1 μM, replicates: in singlicate; n = 1
p38-gamma = system: T1, p38-gamma; settings: concentration: 1 μM, replicates: in singlicate; n = 1
T1 construct: gene MAPK12
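Note: KINOMEscan kinase panel screen.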

SMILES	%Inh (p38-delta) [%]	%Inh (p38-gamma) [%]
COc1ccc(-c2coc3ccc(-c4nnc(SCc5cccc(C#N)c5)o4)cc23)cc1	16	7
Cn1c(=O)c(F)c(Nc2ccc(I)cc2F)c2c(=O)n(OC[C@H](O)CO)cnc21	0	39
O=c1cc(N2CCOCC2)nc2n(Cc3ccc(F)c(Cl)c3)ccn12 [GSK2297099]	36	0
CCC(=O)c1c(-c2ccccc2)c2cc(Cl)ccc2c(=O)n1Cc1ccc(C(=O)O)cc1	4	0
COc1cc2ncn(-c3cc(OCc4ccncc4)c(C(N)=O)s3)c2cc1OC [GSK336313]	42	0
O=C(NCCNc1ccnc(Nc2ccc(F)cc2)n1)Nc1ccc2c(c1)OCO2 [GSK1379882]	37	19
CCn1c(-c2nonc2N)nc2ccccc21 [SB-693162/GW549034]	0	10
Cc1ccccc1COc1cc(-n2cnc3cc(Cl)ccc32)sc1C(N)=O [GW813349]	0	20
CCS(=O)c1ccc(-c2coc3ccc(-c4nnc(C)o4)cc23)cc1 (centres unmarked)	11	0
COc1cccc(C2=C(N(C)c3ccccc3)C(=O)NC2=O)c1 [SB-334865]	42	0
COC(=O)c1c(-c2ccccc2)c2cc(C)ccc2c(=O)n1Cc1ccccc1	21	0
Nc1nc(-c2ccccc2F)c(-c2ccnc3ccccc23)s1 [GW560459]	36	0
CCC(=O)c1c(-c2ccccc2)c2cc(Cl)ccc2c(=O)n1Cc1cc(S(C)(=O)=O)n(CC(N)=O)n1	16	7
COc1ccc(-n2cnc3c(N)ncnc32)cc1 [SKF-97236]	0	12
COc1cc(Nc2nccc(N3CCC(NC(=O)C4COc5ccccc5O4)C3)n2)cc(OC)c1OC (centres unmarked) [GSK1379761]	34	39
Cc1cc(Nc2nc(-c3cccc(C)n3)nc3ccccc23)ccn1 [GW872411]	0	0
Nc1n[nH]c2ncc(-c3ccccc3)cc12 [SB-517081]	24	31
O=C(Nc1ccc2c(c1)OCO2)NC1CCN(c2ccnc(NCc3ccc(F)cc3)n2)CC1 [GSK1379859]	28	0
COc1ccc(CNC(=O)NC2CCN(c3ccnc(Nc4ccc(F)cc4)n3)C2)cc1 (centres unmarked) [GSK1379706]	38	4
O=C(Nc1n[nH]c2nc(-c3ccccc3)c(Cl)cc12)C1CC1 [SB-734909]	10	27
Nc1ncnc2c1ncn2-c1cccc(F)c1 [SKF-97560]	0	48
CCn1c(-c2ccoc2)nc2cnccc21 [SB-733887]	25	12
O=C(Nc1n[nH]c2nc(-c3ccccc3)c(Br)cc12)C1CC1 [SB-708998]	0	26
CC(C)(C)c1ccc(C(=O)Nc2cn3cc(-c4ccccc4)ccc3n2)cc1	34	8
COc1cc2ncn(-c3cc(OCCCc4ccccc4)c(C(N)=O)s3)c2cc1OC [GSK205189]	6	0

SMILES	%Inh (p38-delta) [%]	%Inh (p38-gamma) [%]
COc1cccc(-n2cnc3c(N)ncnc32)c1 [SKF-97416]	0	52
COc1cccc(C2=C(Nc3cccc(C(=O)O)c3)C(=O)NC2=O)c1 [SB-390770]	34	0
COC(=O)c1c(-c2ccccc2)c2cc(Br)ccc2c(=O)n1Cc1ccc(NC(=O)CCC(=O)O)cc1	28	21
COc1cc2ncn(-c3cc(OCc4ccc(S(C)(=O)=O)cc4)c(C(N)=O)s3)c2cc1OC [GW869979]	0	24
Nc1nccc2scc(-c3ccc4c(c3)CCN4C(=O)Cc3ccccc3)c12 [GSK2576924]	19	5
Cc1c(Cn2c(C)nn3c(=O)cc(N4CCO[C@H](C)C4)nc23)cccc1C(F)(F)F [GSK2373690]	41	0
COc1cc(Nc2ccnc3ccc(C(F)(F)F)cc23)cc(OC)c1OC [GW577382]	4	0
COc1cc2nccc(Nc3cccc(Oc4ccccc4)c3)c2cc1OC.Cl [GW284543]	22	0
CCC(=O)c1c(-c2ccccc2)c2cc(Cl)ccc2c(=O)n1Cc1cc(S(C)(=O)=O)n(CC(F)F)n1	19	0
CCC(=O)c1c(-c2ccccc2)c2cc(Cl)ccc2c(=O)n1Cc1cc(C(=O)NC2CC2)n(C)n1	35	9
COc1ccc(-c2cc3c(C)nc(N)nc3n([C@H]3CC[C@H](OCCO)CC3)c2=O)cn1	13	0
COc1ccc(Nc2nccc(N3CCC(NS(=O)(=O)c4ccc(NC(C)=O)cc4)C3)n2)cc1 (centres unmarked) [GSK1379729]	30	17
CCCC(=O)Nc1n[nH]c2ncc(-c3cccc4ccccc34)cc12 [SB-642057]	26	39
Cl.c1ccc(Cn2cnc3cc(Nc4ncnc5ccccc45)ccc32)cc1 [GW272142]	39	0
Cc1nc(N(C)[C@H]2CN(C(=O)CC#N)CC[C@H]2C)c2cc[nH]c2n1	0	11
CCc1ccc(-c2ccc3c(c2)-c2nn(C)cc2S(=O)(=O)N3C)cc1	22	9
COc1cc(OC)cc(-c2cc3cnc(N)nc3nc2NC(=O)NC(C)(C)C)c1	0	9
Cc1cccc(-c2nc(Nc3ccc4c(cnn4C)c3)c3ccccc3n2)n1 [GW876731]	0	16
FC(F)(F)c1ccc(-c2ncn(CCCN3CCOCC3)c2-c2ccncc2)cc1 [SB-217780]	42	2
COC(=O)c1c(-c2ccccc2)c2cc(Br)ccc2c(=O)n1Cc1ccc(S(C)(=O)=O)cc1	38	29
CN(C)c1cc(-c2ccc3c(N)n[nH]c3c2)nc(N)n1 [GSK2219329]	37	0
COc1cc(Nc2nccc(N3CCC(NC(=O)C(C)c4ccc(Cl)cc4)C3)n2)cc(OC)c1OC (centres unmarked) [GSK1379757]	43	1
Cc1nnc(-c2ccc3ncn(-c4ccc(S(C)=O)cc4)c3c2)o1 (centres unmarked)	1	0
COc1cc2nccc(Nc3ccc(OCc4ccc(NC(C)=O)cc4)cc3)c2cc1OC.Cl [GW440135]	24	0
Fc1cccc(CSc2nnc(-c3ccc4c(c3)CCO4)o2)c1	28	21

SMILES	%Inh (p38-delta) [%]	%Inh (p38-gamma) [%]
CN1C(=O)C(Nc2ccccc2)=C(c2ccccc2)C1=O [SB-300079]	0	0
CCC(=O)c1c(-c2ccccc2)c2cc(Cl)ccc2c(=O)n1Cc1cc(S(C)(=O)=O)n(CCC(C)(C)O)n1	32	26
O=C(NCc1cccs1)c1cc(C(=O)c2c(Cl)cccc2Cl)c[nH]1 [GW823670]	0	0
O=C(Nc1n[nH]c2cc(-c3ccccc3F)ccc12)C1CC1 [SB-733371]	0	19
COc1ccc(-c2cc3c(C)nc(N)nc3n([C@H]3CC[C@H](O)CC3)c2=O)cn1	0	100
Nc1ncnc2c1ncn2-c1cccc2ccccc12 [SKF-97184]	0	0
CCCNC(=O)Nc1ccc(Oc2ncnc3ccn(C)c23)cc1	4	3
COc1cc2ncn(-c3cc(OCc4ccncc4Br)c(C(N)=O)s3)c2cc1OC [GW854278]	30	10
Cc1ccc(Oc2ccc(Nc3ncnc4cc[nH]c34)cc2C)cn1	30	35
CN1C(=O)C(Nc2cc(Cl)c(O)c(Cl)c2)=C(c2ccc(Cl)cc2)C1=O [SB-404321]	21	23
Nc1ncnc2c1ncn2-c1ccc(Cl)cc1 [AH2635]	32	0
Cc1cccc(-c2cc(-c3c[nH]nc3-c3ccccn3)ccn2)c1 [GW679395]	44	12
Cc1nn2c(=O)cc(N3CCOCC3)nc2n1Cc1cccc(Cl)c1Cl [GSK2342769]	17	0
Nc1nc(N)c2nc(-c3ccccc3)[nH]c2n1 [SKF-12778]	19	0
CCS(=O)(=O)c1ccc(OC)c(Nc2ncc(-c3ccc(F)cc3)o2)c1.Cl [GW591947]	43	6
Cc1nnc(-c2ccc(C)c(-c3ccc(C(=O)O)cc3)c2)o1 [GW608005]	2	0
Cl.NS(=O)(=O)c1cccc(Nc2cc(-c3ccc(F)cc3)n[nH]2)c1 [GW824645]	0	0
C[C@@H]1CC[C@H](C(=O)NC2CCCCC2)CN1c1cc(-c2ccc3c(N)n[nH]c3c2)nc(N)n1 [GSK2291363]	42	45
OCCCNc1nccc(-c2c(-c3cccc(C(F)(F)F)c3)nn3cc(C(F)(F)F)ccc23)n1 [GW630813]	20	0
Cc1ccc(-c2ccc3c(ccc4sc5c(c43)NC[C@@H](C)N=C5N(C)C)n2)cn1	10	14
CCc1nc(-c2cccc(C)c2)c(-c2ccncc2)s1	0	10
O=C1NC(=O)C(c2ccccc2)=C1Nc1cccc(O)c1 [SB-390534]	0	15
Nc1n[nH]c2nnc(-c3ccccc3)c(-c3ccccc3)c12 [GW554060]	27	0
